TIM10 inh: inhibits growth of TIM10 yeast strain; hit rate 1.4% among 330,000; S. cerevisiae TIM10 strain growth, BacTiter-Glo luminescence, 24 h; inhibition, % at 10 µM;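 active = inhibition of 40% or more at the single tested concentration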;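 note: wild-type TIM10 isogenic control strain grown at permissive 25 °C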
NLRP3 yeast inh: inhibitors of NALP3 inflammasome in yeast; Yeast reconstituted NLRP3/ASC/caspase-1, beta-gal luminescence, 24 h; inhibition, % at 10 µM; hit rate 0.39% among 330,000; AID 2825;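 active = inhibition of 50% or more; inactive = inhibition below 50%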
NALP1 yeast inh: blocks the NALP1 inflammasome reconstituted in yeast | inhibition, % at 10 µM | S. cerevisiae NALP1/ASC/caspase-1 growth, X-gal OD620, 72 h | hit rate 0.61% among 280,000 | AID 2071; in the data active = inhibition mostly above about 24%, no sharp cut-off; inactive = mostly below about 32%
PfHsp90 yeast 2: growth inhibition of yeast expressing Plasmodium Hsp90. S. cerevisiae expressing PfHsp90, BacTiter-Glo ATP, 48 h; yeast lacking PDR1 and PDR3 efflux regulators. inhibition, % at 9.4 µM. hit rate 0.32% among 310,000. AID 504621;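 active = every replicate shows inhibition above about 80%, whatever the replicate mean, limit read from the data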
tim23-1 inh: tim23-1 yeast growth inhibition; S. cerevisiae tim23-1 growth, BacTiter-Glo luminescence, 24 h; inhibition, % at 20 µM; hit rate 1.3% among 330,000;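 active = growth inhibition of the mutant yeast at or above 50%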;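 note: temperature-sensitive mutant grown at 25 °C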
tim10-1 inh: tim10-1 yeast growth inhibition; S. cerevisiae tim10-1 ts strain growth, BacTiter-Glo, 24 h; AID 463190; hit rate 2.2% among 330,000; inhibition, % at 20 µM;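 active = inhibition of at least 40%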;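 note: mutant grown at 25 °C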
Hits are given with their value; - = inactive; . = no result shown; ! = not confirmed by another sample. An excerpt weighted towards active compounds, which were near 4.1% of everything screened.

SMILES	TIM10 inh	NLRP3 yeast inh	NALP1 yeast inh	PfHsp90 yeast 2	tim23-1 inh	tim10-1 inh
CC1=CC(=O)C=CC1(C)C(Cl)Cl (stereo not drawn)	-	-	23.4	-	-	-
COc1ccc(NC(=S)NC2CCCC2)c(OC)c1	-	-	-	-	-	-
CC(=O)Nc1scc(C)c1-c1nc2ccccc2s1	-	-	-	-	-	-
CCC(=O)N1CCN(c2nc3ccc(Br)cc3s2)CC1	-	-	30	-	-	-
O=C(Nc1ccc(N2CCN(C(=O)c3ccco3)CC2)cc1)c1ccc2c(c1)OCO2	-	-	-	-	-	-
Nc1ccc(N=Nc2ccc(N)cc2)cc1	-	-	-	-	-	-
Cc1ccnc(NC(=O)c2ccc(S(=O)(=O)NCc3ccco3)cc2)c1	-	-	.	.	-	-
CCCn1c(COc2ccc(C(=O)O)cc2)nc2ccccc21	-	-	43	-	-	-
CC/C(=C\c1ccc(N(C)C)cc1)c1ccncc1	.	.	.	-	.	.
CCSCc1nnc(SCC(=O)Nc2nc(C)cs2)n1C	-	-	41	.	-	-
CC(C)(C)C(=O)NCC12C=CC(O1)C1C(=O)N(c3ccccc3)C(=O)C12 (stereo not drawn)	-	-	-	104	-	-
CCOC(=O)c1[nH]c(C)c(CCC(=O)O)c1C	-	-	41!	-	-	-
CC(CN1CCOCC1)OC(=O)C1COc2ccccc2O1 (stereo not drawn)	-	-	28	-	-	-
C=CC(n1cncn1)C(O)(c1ccccc1)c1ccccc1 (stereo not drawn)	-	-	.	105	-	-
CC(OC(=O)C1=COCCO1)C(=O)Nc1ccc(Oc2ccccc2)cc1 (stereo not drawn)	-	-	36	-	-	-
Cc1csc(NC(=O)c2ccc(COc3ccccc3)o2)n1	-	-	43	-	-	-
CC(C)=CCc1c(O)ccc(C2COc3c(CC=C(C)C)c(O)cc(O)c3C2=O)c1O (stereo not drawn)	-	-	.	106	-	-
Clc1ccccc1CN1CCN(CCCc2ccccc2)CC1	.	.	22	-	.	.
N#C/C(C(=O)N1CCCCC1)=C1/N=C(N)c2ccccc21	-	-	-	-	-	-
Cc1cc(C)c(OCC(=O)OCC(=O)NNC(=O)c2ccccc2F)c(C)c1	-	-	.	-	-	-
Cc1cccc(CSC2=NCCN2S(=O)(=O)c2ccc(F)cc2)c1	-	-	-	-	-	-
COc1ccc(NCc2ccc([N+](=O)[O-])s2)c(OC)c1	.	.	52	-	.	.
CCOc1ccccc1OCC(=O)Nc1nc2ccccc2[nH]1	-	-	-	-	-	-
C/C(=N\OC(=O)c1c(-c2ccccc2Cl)noc1C)c1ccncc1	-	-	-	.	-	-
CCCc1nn(C)c2c(=O)[nH]c(-c3cc(S(=O)(=O)N(CCO)CCO)ccc3OCC)nc12	-	-	30	-	-	-
SMILES	TIM10 inh	NLRP3 yeast inh	NALP1 yeast inh	PfHsp90 yeast 2	tim23-1 inh	tim10-1 inh
CCOc1ccc(C(=O)Nn2cnnc2)cc1	-	-	33.4	-	-	-
CCC(C(=O)N1CCOCC1)n1c2ccccc2c2nc(=O)cc(C)n21 (stereo not drawn)	-	-	-	-	-	-
Cc1cc(C)c(S(=O)(=O)NCC23C=CC(O2)C2C(=O)N(c4ccccc4)C(=O)C23)c(C)c1 (stereo not drawn)	-	-	-	104	-	-
CCC(C)N=CC1=C(O)CC(c2ccccc2)CC1=O (stereo not drawn)	-	-	-	-	-	-
O=C(CNc1ccccc1)N/N=C/c1ccc([N+](=O)[O-])o1	-	-	-	.	-	-
O=C(c1ccc(F)cc1)N1CCN(S(=O)(=O)c2ccc(Br)cc2)CC1	-	-	-	-	-	-
NC(N)=Nc1ccc(N=C(N)N)cc1	.	.	40	-	.	.
O=c1[nH]c2ccccc2nc1C(F)(F)F	-	-	37	-	-	-
COCCn1cc(C(=S)N2CCOCC2)c2ccccc21	-	-	33.3	-	-	-
Cc1cc(C)cc(OCCNC(=O)C2CCN(S(=O)(=O)c3ccccc3)CC2)c1	-	-	-	-	-	-
CC(C)(C)CC(=O)Nc1cc2c3c(c1)CCC(=O)N3CCC2	-	-	-	-	-	-
CCOC(=O)C1=C(N)N2C(=O)C(C)SC2=C(C(=O)OC)C1c1ccccc1OC (stereo not drawn)	-	-	-	133	-	-
Cc1ccc(S(=O)(=O)N(C(=O)c2ccncc2)c2ccc(OC(=O)c3ccncc3)c3ccccc23)cc1	-	-	48	-	-	-
CC(Sc1nnnn1C)C(=O)Nc1nc(-c2ccc(F)c(F)c2)cs1 (stereo not drawn)	-	-	.	-	-	-
O=C(Oc1cccc2cccnc12)c1ccc(N2C(=O)C3C4CCC(C4)C3C2=O)cc1 (stereo not drawn)	-	-	59	-	-	-
Cc1ccc(-c2nnn(CC(=O)Nc3nnc(C(C)C)s3)n2)cc1	-	-	37	-	-	-
CC(=O)Oc1ccccc1C(=O)C=Cc1cccc([N+](=O)[O-])c1	.	.	.	106	.	.
COc1cccc(-c2ncc3ccccc3c2COC(=O)c2cccc(Br)c2)c1	-	-	.	-	-	-
COc1cc(CNC(C)(C)CO)cc(Br)c1OCc1ccc(Cl)cc1	-	-	-	-	-	-
O=C(CCNS(=O)(=O)c1cccc(C(F)(F)F)c1)NC1CC1	-	-	.	-	-	-
CCCC(=O)NC(c1ccc(OC)c(OC)c1)c1cc(Cl)c2cccnc2c1O (stereo not drawn)	-	-	-	100	-	-
CCOC(=O)c1cc(NC(=O)Nc2ccccc2Cl)c(C)nc1C	-	-	-	-	-	-
N#Cc1ccc(C(=O)NNC(=O)c2ccncc2)cc1	-	-	-	-	-	-
COc1ccc(C(NC(C)=O)c2cc(Cl)c3cccnc3c2O)cc1 (stereo not drawn)	-	-	-	-	-	-
CC(=O)c1cccc(NC(=S)NC(=O)c2ccc(C)cc2Cl)c1	-	-	37	.	-	-
SMILES	TIM10 inh	NLRP3 yeast inh	NALP1 yeast inh	PfHsp90 yeast 2	tim23-1 inh	tim10-1 inh
c1cncc(-c2ccc3ncnc(NCc4cccs4)c3c2)c1	-	-	.	-	-	-
COc1ccc(C2CC(c3cccs3)=NN2C(=O)CCl)cc1OC (stereo not drawn)	-	-	-	-	-	-
CC(C)OC(=O)c1cc2ccccc2[nH]1	-	-	-	.	-	-
CCCCn1c(N)c(N(CCOC)C(=O)CC(NC(=O)c2ccccc2)c2ccccc2)c(=O)[nH]c1=O (stereo not drawn)	-	-	.	.	-	-
CCCCC(=O)NC(c1cccs1)c1cc(Cl)c2cccnc2c1O (stereo not drawn)	-	-	-	103	-	-
CC1CCCN(CCCOc2ccc(Br)cc2Cl)C1 (stereo not drawn)	-	-	26	-	-	-
CCc1ccc(NC2=NCC(c3ccccc3)S2)cc1 (stereo not drawn)	-	-	35.3	.	-	-
CCOC(=O)c1cccnc1SCC(=O)NCc1ccccc1	-	-	-	-	-	-
Cc1ccc(F)cc1S(=O)(=O)NCc1ccc(N2CCN(C)CC2)cc1	-	-	31.3	.	-	-
Cc1ccc(S(=O)(=O)Nc2ccc(C(=O)NCCCN3CCOCC3)cc2)cc1[N+](=O)[O-]	-	-	.	-	-	-

Screening results: PubChem BioAssay, several laboratories
